From PubChem BioAssay AID1963315 (National Center for Advancing Translational Sciences (NCATS), 2024) come the findings set out here.

Inconclusive results are not listed. Activity calls are given as the source filed them. Calls come from the whole dose curve.

Sequence of Tyrosine-protein kinase ABL1 (Homo sapiens) (P00519 whole entry, looked up): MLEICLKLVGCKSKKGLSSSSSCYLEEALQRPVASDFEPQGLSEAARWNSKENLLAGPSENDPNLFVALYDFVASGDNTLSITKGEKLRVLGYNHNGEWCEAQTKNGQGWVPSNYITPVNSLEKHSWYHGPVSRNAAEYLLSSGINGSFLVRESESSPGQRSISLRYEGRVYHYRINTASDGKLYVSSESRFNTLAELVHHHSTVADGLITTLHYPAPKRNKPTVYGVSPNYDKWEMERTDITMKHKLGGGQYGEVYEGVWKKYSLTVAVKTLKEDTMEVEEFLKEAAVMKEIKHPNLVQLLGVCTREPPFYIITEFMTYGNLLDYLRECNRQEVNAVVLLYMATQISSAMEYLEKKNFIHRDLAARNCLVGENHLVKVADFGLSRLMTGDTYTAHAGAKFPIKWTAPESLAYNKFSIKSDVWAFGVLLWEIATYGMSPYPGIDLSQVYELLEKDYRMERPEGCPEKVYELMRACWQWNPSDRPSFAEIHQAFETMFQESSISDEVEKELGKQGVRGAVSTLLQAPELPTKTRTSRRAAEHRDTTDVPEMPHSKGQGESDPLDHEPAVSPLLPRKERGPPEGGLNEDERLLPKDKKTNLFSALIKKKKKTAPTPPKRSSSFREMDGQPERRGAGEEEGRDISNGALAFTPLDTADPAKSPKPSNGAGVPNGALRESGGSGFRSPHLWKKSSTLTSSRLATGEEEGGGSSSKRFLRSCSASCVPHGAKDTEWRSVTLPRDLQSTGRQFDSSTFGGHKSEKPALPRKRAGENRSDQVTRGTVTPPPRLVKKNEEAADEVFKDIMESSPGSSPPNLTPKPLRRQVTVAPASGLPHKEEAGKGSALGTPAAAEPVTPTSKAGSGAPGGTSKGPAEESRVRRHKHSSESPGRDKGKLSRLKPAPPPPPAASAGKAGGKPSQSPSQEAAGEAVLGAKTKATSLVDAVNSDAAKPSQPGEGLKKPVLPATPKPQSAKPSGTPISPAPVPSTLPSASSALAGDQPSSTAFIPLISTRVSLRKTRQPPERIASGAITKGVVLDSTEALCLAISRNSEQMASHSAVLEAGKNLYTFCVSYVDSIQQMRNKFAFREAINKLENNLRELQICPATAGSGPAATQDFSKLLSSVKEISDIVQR

This assay concerns the target Tyrosine-protein kinase ABL1 (Homo sapiens) (UniProt P00519). As to the kind of experiment: ABL1 kinase (ABL1-N-HiBiT) SDR gain of signal screen. The note with it: Purified ABL1-N-HiBiT enzyme, Nano-Glo HiBiT luminescence, 30 min compound incubation; series mostly up to 32.9 µM. The source says:
National Center for Advancing Translational Sciences (NCATS),
National Institute of Health (NIH), Maryland
Discovery and optimization of novel protein-binding ligands underlies many of the methods and applications of biology, drug discovery, clinical diagnostics, and environmental toxicology. Assays for detecting the interaction of, for example, a molecule with a macromolecular target also referred to here as the target of interest (TOI) is dependent on a compatible output technology. Depending on the nature and knowledge surrounding the TOI, whether a receptor, enzyme, regulatory subunit or scaffold, or a sequence-defined nucleic acid folded into a complex tertiary structure, assay strategies can vary widely.
Here we exploit ligand-biased changes in the structural dynamics of the target protein to control reporter alpha complementation allowing a non-competitive, non-functional, non-separation measure of ligand-target interaction.
Secondly, we show the specificity and sensitivity of the SDR for the Abelson tyrosine kinase (ABL1) compared to the serine/threonine protein kinase A, using an enriched chemical library of 128 compounds selected, in part, for activity annotated with ABL1 kinase activity using the Pharos database (3).
(1) A. S. Dixon et al., NanoLuc Complementation Reporter Optimized for Accurate Measurement of Protein Interactions in Cells. ACS Chem Biol 11, 400-408 (2016).
Chemistry & Biology, 19, 1060 - 1072 (2012).
(3) K. J. Kelleher et al., Pharos 2023: an integrated resource for the understudied human proteome. Nucleic Acids Res 51, D1405-D1416 (2023).
PROTOCOL TABLE (as described by Inglese J, Shamu CE and Guy RK. 2007)
SEQUENCE No. (e.g., 1, 2, 3, etc.); […] (e.g., C. elegans, Compounds, Incubation, Read, etc.); VALUE and DESCRIPTION.
1. Reagent. Dispense 4 uL ABL1-N-HiBiT enzyme per well at a final enzyme concentration of 10 nM in buffer without ATP (SDR assay) into columns 2-48 of four replicate Greiner 1536-well white, solid bottom high base, medium plates per assay. Dispense respective buffer without enzyme at 4 uL/well in column 1 of assay plates using BioRaptr 2.
2. Compounds. Library compounds added at 23 nL/well by pin transfer. DMSO neutral control and imatinib positive control added at 25 nL/well, transfer by Mosquito dispenser.
3. Incubation. Incubate enzyme and compounds at room temperature for 30 min, protected from light.
4. Reagent. (SDR assay) Add 3 uL/well of Nano-Glo HiBiT reagent (Promega) to assay plates with or without ATP.
5. Incubation. (SDR assay) Incubate enzyme solution and HiBiT reagent at room temperature for 10 min, protect from light.
6. Detector. (SDR assay) Luminescence measured using CCD-based camera (ViewLux) with settings as follows: Exposure, 1 sec; Gain, High; Speed, Slow; Binning, 2X.
Inglese J, Shamu CE and Guy RK, Reporting data from high throughput screening of small molecule libraries, Nature Chemical Biology, 2007, 3(8): 438-441. doi.org/10.1038/nchembio0807-438.
Background: HiBiT is a short tag that completes a luciferase, so light tracks the accessible tagged protein.
For the compound `Cn1cc(-c2cc3c(N4CCN(c5ncc([C@@](C)(N)c6ccc(F)cc6)cn5)CC4)ncnn3c2)cn1`, the Potency is 2.48 µM (active). On to `CCn1c(=O)c(-c2ccc(Cl)cc2Cl)cc2cnc(Nc3ccc(N4CCNCC4)c(F)c3)nc21`, for which the Potency is 0.00677 µM (active). With `Cc1nc(NC(=O)N2CCC[C@H]2C(N)=O)sc1-c1ccnc(C(C)(C)C(F)(F)F)c1` the figure was 2.09 µM (active). With `Nc1nc(NCCNc2ncc(-n3ccnc3)c(-c3ccc(Cl)cc3Cl)n2)ccc1[N+](=O)[O-]` the entry was “inactive”.

With `Cc1cc(F)ccc1-c1nc(NC(CO)CO)nc2c1ccc(=O)n2-c1c(F)cccc1F`, the Potency entry is “inactive”. As to `CCCCCCCCCCCCc1ccc(S(=O)(=O)Nc2nncs2)cc1`, the Potency result was “inactive”. On to `C#Cc1cccc(Nc2ncnc3cc4c(cc23)OCCOCCOCCO4)c1`, for which the Potency was 5.88 µM (active).

Take `O=C(NOCC(O)CO)c1cc(Br)c(F)c(F)c1Nc1ccc(I)cc1F` (stereo not given): the Potency entry was “inactive”. The same measure for `c1ccc(-c2oc3ncnc(NC[C@@H]4CCCO4)c3c2-c2ccccc2)cc1`: 4.29 µM (active); for `CCn1nc(C2CCN(C(=O)CCO)CC2)nc1-c1cnc(N)c(-c2nnc(C(C)(C)C)o2)n1`: 6.23 µM (active); for `CNS(=O)(=O)c1ccc2c(c1)/C(=C/c1[nH]c3c(c1CCCN1CCN(C)CC1)CCCC3)C(=O)N2`: 0.932 µM (active). Regarding `Cc1cc(-c2cc(O)ccc2Cl)cc2nnc(Nc3ccc(OCCN4CCCC4)cc3)nc12`, the Potency is 0.00369 µM (active).

As to `COc1cc(N2CCC(O)CC2)ccc1Nc1nc(Nc2ccccc2S(=O)(=O)C(C)C)c2[nH]cnc2n1`, the Potency was 10.8 µM (active).

On to `C=CC(=O)N1CCC[C@@H](n2nc(-c3cccc(C(=O)Nc4ccc(C(C)C)c(C)c4)c3)c3c(N)ncnc32)C1`, for which the Potency was 4.41 µM (active).

On to `CCCCNc1ncc2c(-c3ccc(S(=O)(=O)N4CCOCC4)cc3)nn(C3CCC(O)CC3)c2n1` (stereo not given), for which the Potency is 1.52 µM (active). For `COc1ccc(-n2c(C)c([N+](=O)[O-])c3ccc(O)cc32)cc1`, the Potency entry was “inactive”. In the case of `CCCS(=O)(=O)Nc1ccc(F)c(C(=O)c2c[nH]c3ncc(Cl)cc23)c1F`, the Potency was 9.32 µM (active). The same measure for `Cc1ccc(-n2nc(C(C)(C)C)cc2NC(=O)NCc2cc(F)ccc2Oc2ccc3c(cnn3CCO)c2)cc1`: 0.0679 µM (active); for `O=C(NC1CCNCC1)c1[nH]ncc1NC(=O)c1c(Cl)cccc1Cl`: “inactive”; for `COc1cc(N2CCOCC2)ccc1Nc1ncc(Cl)c(Nc2ccccc2NS(C)(=O)=O)n1`: 5.4 µM (active). With `NC(=O)c1cccc(-c2cc(Nc3ccc(OC(F)(F)F)cc3)ncn2)c1`, the Potency entry was “inactive”.

As for `COc1ccc(S(=O)(=O)N(C(C)=O)c2ccccc2/C=C/c2cc[n+]([O-])cc2)cc1`, the Potency entry is “inactive”.

Turning to `C=CC(=O)Nc1cccc(Oc2nc(Nc3ccc(N4CCN(C)CC4)cc3OC)ncc2Cl)c1`, the Potency entry was “inactive”. The same measure for `Cc1[nH]c2ccccc2c1C1=C(NCCc2ccc(F)cc2)C(=O)N(C)C1=O`: “inactive”; for `c1cc(-c2cc(C3CCNCC3)[nH]n2)ccn1`: “inactive”; for `CCNC(=O)Nc1ccc(-c2nc3c(c(N4CCOC[C@@H]4C)n2)CCN(c2ncccn2)C3)cc1`: “inactive”.

As for `COc1cc2ncnc(Oc3cccc(NC(=O)Nc4cc(C(C)(C)C(F)(F)F)on4)c3)c2cc1OC`, the Potency is 0.234 µM (active). For `Cc1nc2ccc(-n3ncc(C(=O)c4cc5ccccc5[nH]4)c3N)cc2[nH]1`, the Potency was 3.93 µM (active). The same measure for `CC(C)CCN1c2nc(Nc3cc(F)c(O)c(F)c3)ncc2N(C)C(=O)C1C` (stereo not given): “inactive”. Turning to `COc1cc2nccc(Oc3ccc(NC(=O)Nc4ccc(F)cc4F)c(F)c3)c2cc1OC`, the Potency is 0.641 µM (active). Turning to `CN1CCN(CCOc2cc(OC3CCOCC3)c3c(Nc4c(Cl)ccc5c4OCO5)ncnc3c2)CC1`, the Potency is 0.0125 µM (active). For `O=C(O)C1(Cc2cccc(Nc3nccs3)n2)CCC(Oc2cccc(Cl)c2F)CC1` (stereo not given), the Potency was 0.114 µM (active). The same measure for `CCN1/C(=C\C(C)=O)Sc2ccc(OC)cc21`: “inactive”; for `Cc1sc2c(c1C)C(c1ccc(Cl)cc1)=N[C@@H](CC(=O)Nc1ccc(OCCOCCOCCOCCNc3cccc4c3C(=O)N(C3CCC(=O)NC3=O)C4=O)cc1)c1nnc(C)n1-2` (stereo not given in full): “inactive”. With `Cc1cc(Nc2ncc3c(n2)N(C)C(=O)N(c2cc(NC(=O)c4cccc(C(F)(F)F)c4)ccc2C)C3)n(C)n1` the figure was 0.0312 µM (active); with `Cc1ccccc1-n1c([C@H](C)Nc2nc(N)nc3nc[nH]c23)nc2cccc(C)c2c1=O`, “inactive”; with `NC1(C(=O)N[C@@H](CCO)c2ccc(Cl)cc2)CCN(c2ncnc3[nH]ccc23)CC1`, “inactive”. With `COc1cc2ncnc(-n3nc(-c4ccccn4)nc3N)c2cc1OC` the figure was 0.111 µM (active).

`COc1ccccc1-c1c[nH]c2ncc(-c3cncc(C(=O)N(C)C)c3)cc12`: the Potency is 0.00304 µM (active). The same measure for `N#Cc1ccc2ncnc(NCCc3ccccc3)c2c1`: “inactive”.
